Laboratory results taken from PubChem BioAssay.
Results filed as inconclusive are left out. The source made the active and inactive calls. Rule as the data show it, unless noted: active = inhibition above about 80%; inactive = the rest.

What was measured:
[1] = SU-DIPG-XXV glioma cell viability, MIPE5.0 library, qHTS (AID 1347068; cut-off not given, nearly all actives have IC50 up to about 30 µM;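 as to IC50: cells exposed to compound for 48 hours before viability readout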)
[2] = viability rescue of complex I mutant cybrids, primary screen, cell-based, galactose medium, ATP luminescence (AID 1645843;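 active = z-score of at least 1.8 in each of two replicates, scored against plate mean and spread of sample wells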;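 also: positive z means more ATP and so rescue of galactose-driven cybrid death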); conditions: complex I mutant cybrid cells, 72 h, stronger effect = higher value
[3] = growth inhibition of DIPG glioma cells, dose response, cell-based, JHH-DIPG-1, MIPE4.0, CellTiter-Glo, qHTS (AID 1347062; cut-off not given, nearly all actives have AC50 up to about 27 µM;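 as to AC50: cells exposed to compound for two days before readout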); conditions: JHH-DIPG-1 viability, CellTiter-Glo ATP luminescence
[4] = SU-DIPG-VI glioma cell viability, MIPE4.0 library, CellTiter-Glo luminescence, qHTS (AID 1347066; cut-off not given, nearly all actives have AC50 up to about 30 µM;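 also: cells exposed to compound for 48 hours before readout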); conditions: CellTiter-Glo ATP luminescence
[5] = growth inhibition of DIPG glioma cells, dose response, cell-based, SU-DIPG-IV, MIPE4.0, CellTiter-Glo, qHTS (AID 1347063; cut-off not given, nearly all actives have AC50 up to about 30 µM;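 also: compound exposure lasted 48 hours before the viability readout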); conditions: SU-DIPG-IV viability, CellTiter-Glo ATP luminescence
[6] = growth inhibition of DIPG glioma cells, dose response, cell-based, SU-DIPG-XIII, MIPE5.0, CellTiter-Glo, qHTS (AID 1347064; cut-off not given, nearly all actives have AC50 up to about 23 µM;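 as to AC50: cells exposed to compound for 48 hours before the viability read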); conditions: SU-DIPG-XIII viability, CellTiter-Glo ATP luminescence
[7] = viability loss in pontine glioma line – cell-based, SU-DIPG-XXV, MIPE5.0, CellTiter-Glo, qHTS, dose response (AID 1347065; cut-off not given, nearly all actives have AC50 up to about 26 µM;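 also: cells exposed to compound for 48 hours before ATP readout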); conditions: CellTiter-Glo ATP luminescence
[8] = JHH-DIPG-1 glioma cell viability, MIPE5.0 library, CellTiter-Glo luminescence, qHTS (AID 1347067; cut-off not given, nearly all actives have AC50 up to about 26 µM;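 also: cells exposed to compound for 48 hours before readout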); conditions: JHH-DIPG-1 glioma viability, CellTiter-Glo ATP luminescence
[9] = molecular target: Mitogen-activated protein kinase 7 (Homo sapiens) (UniProt Q13164); test: ERK5 transactivation activators in reporter cells, primary screen, cell-based, HTS (AID 1508626;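 active = luciferase signal above three times the same-plate solvent-only control wells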;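 also: luciferase driven by Gal4-ERK5 fusion binding five Gal4 sites before minimal TATA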); conditions: HeLa Gal4-ERK5 transactivation, 18 h, at 5 µM, stronger effect = higher value
[10] = molecular target: ATP-dependent translocase ABCB1 (Homo sapiens) (UniProt P08183); test: MDR1 (ABCB1) efflux transporter inhibition, cell-based (AID 377; in the data active = fluorescence slope change above about 50%); conditions: MDR1-expressing cells, fluorescent substrate accumulation slope; stronger effect = higher value; concentration not given here
[11] = LFS_MB_1R medulloblastoma cell growth inhibition, synergistic combos for chromothripsis tumors, cisplatin or BGB combos (AID 1671452); conditions: LFS_MB_1R medulloblastoma cells, stronger effect = higher value;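 also: cells exposed for 96 hours before readout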
[12] = CRL2098 osteosarcoma cell growth inhibition, synergistic combos for chromothripsis tumors, BGB or cisplatin IC20 combos (AID 1671454); conditions: CRL2098 osteosarcoma cells, drug combinations, stronger effect = higher value;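 also: cells exposed for 96 h before readout; 0% = vehicle DMSO and 100% = killing by high DMSO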
[13] = HD-MB03 medulloblastoma cell growth inhibition, synergistic combos for chromothripsis tumors, BGB or cisplatin IC20 combos (AID 1671455; in the data active = inhibition above about 83%;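 also: 0% = vehicle DMSO and 100% = high DMSO as cytotoxic control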); conditions: HD-MB03 medulloblastoma cells, stronger effect = higher value
[14] = UWB1.289 ovarian carcinoma cell growth inhibition, synergistic combos for chromothripsis tumors, BGB or cisplatin combos (AID 1671456); conditions: UWB1.289 ovarian carcinoma cells, stronger effect = higher value;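 also: cells exposed to compound for four days; 0% = vehicle DMSO and 100% = killing by high DMSO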
[15] = LFS_MB_2R medulloblastoma cell growth inhibition, synergistic combos for chromothripsis tumors, cisplatin combos (AID 1671457); conditions: LFS_MB_2R medulloblastoma cells, stronger effect = higher value;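 also: cells exposed to compound for four days before readout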
[16] = UWB1.289_BRCA1 ovarian cancer growth, cell-based, BGB or cisplatin combinations (AID 1671459); conditions: UWB1.289 BRCA1 ovarian carcinoma, drug combinations, stronger effect = higher value
[17] = human astrocyte viability loss, single and combined drugs, cytotoxicity control for chromothriptic childhood tumor combination screen, cell-based, BGB or cisplatin IC20 combos (AID 1671460); conditions: Human astrocytes, drug combinations, stronger effect = higher value;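 also: cells exposed to compounds for 96 hours before viability readout; 0% = vehicle and 100% = killing control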
[18] = growth inhibition of BT084 medulloblastoma cells, cell-based, ICGC_MB145, cisplatin and BGB IC40 combos (AID 1671461); conditions: drug combinations, stronger effect = higher value;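 also: cells exposed to drugs for 96 hours; 0% = vehicle DMSO and 100% = high DMSO full killing control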
[19] = growth inhibition of RCMB18 medulloblastoma cells, cell-based, cisplatin and BGB IC40 combos (AID 1671462); conditions: stronger effect = higher value;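 also: cells exposed to compound for four days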
[20] = growth inhibition of CRL1545 osteosarcoma cells, cell-based, cisplatin and BGB IC20 combos (AID 1671464); conditions: stronger effect = higher value;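 also: cells exposed to compound for 96 hours before readout; 0% = vehicle DMSO and 100% = high DMSO killing control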
[21] = measured here: combination with BGB IC40, at 0.05 µM
[22] = measured here: combination with cisplatin, at 0.5 µM
[23] = measured here: combination with cisplatin, at 5 µM
[24] = measured here: combination with BGB at IC20, at 0.5 µM
[25] = measured here: combination with cisplatin at IC20, at 0.5 µM
[26] = measured here: combo with BGB at IC20, at 0.5 µM
[27] = measured here: combo with cisplatin at IC20, at 0.5 µM
[28] = measured here: inhibition with BGB combination, at 0.05 µM
[29] = measured here: inhibition with cisplatin combination, at 0.05 µM
[30] = BGB combination, concentration series, at 5 µM
[31] = cisplatin combination, concentration series, at 5 µM
[32] = measured here: combo with BGB IC20, at 0.5 µM
[33] = measured here: combo with cisplatin IC20, at 0.5 µM
[34] = cisplatin combination, at 0.5 µM
[35] = measured here: BGB IC40 combination 0.05 uM, at 0.05 µM
[36] = measured here: BGB IC40 combination, at 0.05 µM
[37] = measured here: with BGB IC20 combination, at 0.5 µM
[38] = measured here: with cisplatin IC20 combination, at 0.5 µM

ATP-dependent translocase ABCB1 (Homo sapiens), sequence (P08183 whole entry, looked up): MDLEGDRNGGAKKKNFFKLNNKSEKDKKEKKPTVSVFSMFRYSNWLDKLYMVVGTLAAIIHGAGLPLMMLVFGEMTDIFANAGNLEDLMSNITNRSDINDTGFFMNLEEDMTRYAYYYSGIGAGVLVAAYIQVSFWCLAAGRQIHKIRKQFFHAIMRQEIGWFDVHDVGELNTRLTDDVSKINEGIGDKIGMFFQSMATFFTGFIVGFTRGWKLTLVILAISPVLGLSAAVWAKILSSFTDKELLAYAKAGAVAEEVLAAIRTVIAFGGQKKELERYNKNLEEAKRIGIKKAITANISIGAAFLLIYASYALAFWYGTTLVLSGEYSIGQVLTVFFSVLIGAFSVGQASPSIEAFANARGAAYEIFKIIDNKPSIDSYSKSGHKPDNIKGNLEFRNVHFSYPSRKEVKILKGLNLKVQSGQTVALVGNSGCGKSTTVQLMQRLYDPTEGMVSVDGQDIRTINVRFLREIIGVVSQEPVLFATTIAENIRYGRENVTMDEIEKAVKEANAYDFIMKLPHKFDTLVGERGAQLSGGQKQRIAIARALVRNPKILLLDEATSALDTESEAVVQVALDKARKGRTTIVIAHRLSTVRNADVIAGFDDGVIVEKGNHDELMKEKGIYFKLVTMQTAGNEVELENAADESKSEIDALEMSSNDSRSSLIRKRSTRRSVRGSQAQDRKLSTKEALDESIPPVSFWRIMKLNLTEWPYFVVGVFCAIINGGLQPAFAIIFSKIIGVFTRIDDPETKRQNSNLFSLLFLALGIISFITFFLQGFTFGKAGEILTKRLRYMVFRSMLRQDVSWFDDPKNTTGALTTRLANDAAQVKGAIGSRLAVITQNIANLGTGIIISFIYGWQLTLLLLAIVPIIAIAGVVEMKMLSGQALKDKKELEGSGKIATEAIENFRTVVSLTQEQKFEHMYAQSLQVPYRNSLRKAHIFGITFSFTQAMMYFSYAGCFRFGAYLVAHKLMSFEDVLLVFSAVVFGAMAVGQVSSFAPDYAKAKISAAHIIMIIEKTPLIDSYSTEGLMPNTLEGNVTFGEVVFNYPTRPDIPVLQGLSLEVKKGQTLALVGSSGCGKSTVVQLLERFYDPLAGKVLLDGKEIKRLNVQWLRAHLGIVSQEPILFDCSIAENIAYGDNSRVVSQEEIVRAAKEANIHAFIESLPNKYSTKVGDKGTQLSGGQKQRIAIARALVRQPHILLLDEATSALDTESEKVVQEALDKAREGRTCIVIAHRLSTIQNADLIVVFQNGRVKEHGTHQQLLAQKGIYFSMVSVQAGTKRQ
Mitogen-activated protein kinase 7 (Homo sapiens), sequence (Q13164 whole entry, looked up, the tested form may be a part): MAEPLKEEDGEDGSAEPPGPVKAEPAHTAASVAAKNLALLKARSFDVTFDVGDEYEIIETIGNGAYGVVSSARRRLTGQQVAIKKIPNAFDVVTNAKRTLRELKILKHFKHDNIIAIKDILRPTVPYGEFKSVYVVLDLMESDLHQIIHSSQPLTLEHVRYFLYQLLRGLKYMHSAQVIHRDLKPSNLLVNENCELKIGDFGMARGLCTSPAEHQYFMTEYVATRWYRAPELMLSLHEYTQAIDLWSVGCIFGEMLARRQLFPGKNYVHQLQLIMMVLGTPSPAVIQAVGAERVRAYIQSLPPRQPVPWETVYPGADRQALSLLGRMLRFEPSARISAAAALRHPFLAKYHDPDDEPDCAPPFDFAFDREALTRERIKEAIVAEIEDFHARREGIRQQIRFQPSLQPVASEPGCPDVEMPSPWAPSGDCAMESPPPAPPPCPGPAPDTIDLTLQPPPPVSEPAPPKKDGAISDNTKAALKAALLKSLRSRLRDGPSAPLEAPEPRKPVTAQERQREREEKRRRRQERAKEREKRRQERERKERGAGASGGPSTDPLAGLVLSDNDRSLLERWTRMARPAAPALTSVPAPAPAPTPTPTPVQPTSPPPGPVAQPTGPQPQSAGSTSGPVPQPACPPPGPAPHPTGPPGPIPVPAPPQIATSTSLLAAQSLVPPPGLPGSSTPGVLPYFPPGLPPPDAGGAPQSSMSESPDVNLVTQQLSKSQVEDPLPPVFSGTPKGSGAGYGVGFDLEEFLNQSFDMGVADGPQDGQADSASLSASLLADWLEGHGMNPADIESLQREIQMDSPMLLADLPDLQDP

## COc1ccc2[nH]c(S(=O)Cc3ncc(C)c(OC)c3C)nc2n1 (stereo unspecified)
[1]
  outcome: inactive
[2]
  z-score: 0.825 (inactive)

## CCN(C)C(=O)Oc1cccc([C@H](C)N(C)C)c1
[3]
  outcome: inactive
[4]
  outcome: inactive
[2]
  z-score: 0.825 (inactive)

## O=C1Cc2cc(CCN3CCN(c4nsc5ccccc45)CC3)c(Cl)cc2N1
[5]
  AC50: 26400 nM (active)
[4]
  AC50: 23500 nM (active)
[2]
  z-score: -0.165 (inactive)

## CC(=O)Oc1cc(C(C)C)c(OCCN(C)C)cc1C
[2]
  z-score: 0.335 (inactive)

## CN(N=O)C(=O)N[C@@H]1[C@@H](O)[C@H](O)[C@@H](CO)O[C@@H]1O
[6]
  outcome: inactive
[7]
  outcome: inactive
[8]
  outcome: inactive
[1]
  outcome: inactive
[9]
  luciferase signal: 120 AU (inactive)

## COc1cc2c(c(OC)c1OC)-c1ccc(OC)c(=O)cc1[C@@H](NC(C)=O)CC2
[10]
  fluorescence slope change: 7.7% (inactive)
[3]
  AC50: 105 nM (active)
[5]
  outcome: inactive
[6]
  AC50: 52.5 nM (active)
[7]
  AC50: 41.7 nM (active)
[8]
  AC50: 29.5 nM (active)
[1]
  IC50: 46.8 nM (active)
[9]
  luciferase signal: 88 AU (inactive)
[2]
  z-score: -0.69 (inactive)

## CC(=O)NCCCS(=O)(=O)O
[6]
  outcome: inactive
[7]
  outcome: inactive
[1]
  outcome: inactive
[9]
  luciferase signal: 52 AU (inactive)

## CC(S)C(=O)NCC(=O)O (stereo unspecified)
[3]
  outcome: inactive
[4]
  outcome: inactive
[1]
  outcome: inactive

## Cc1cc(=O)oc2cc(O)ccc12
[3]
  outcome: inactive
[5]
  outcome: inactive
[7]
  outcome: inactive
[4]
  outcome: inactive
[8]
  outcome: inactive

## Clc1ccc(Cn2c(CN3CCCC3)nc3ccccc32)cc1
[10]
  fluorescence slope change: 82.8% (active)
[8]
  outcome: inactive
[1]
  outcome: inactive
[9]
  luciferase signal: 56 AU (inactive)
[2]
  z-score: -1.35 (inactive)

## CN(C)CCN(Cc1ccc(Cl)cc1)c1ccccn1
[10]
  fluorescence slope change: 92.6% (active)
[3]
  outcome: inactive
[4]
  outcome: inactive

## CC(=O)c1ccc2c(c1)N(CCCN(C)C)c1ccccc1S2
[10]
  fluorescence slope change: 72% (active)
[9]
  luciferase signal: 32 AU (inactive)
[2]
  z-score: -0.995 (inactive)

## O=C(CCCCCCC(=O)Nc1ccccc1)NO
[3]
  AC50: 3720 nM (active)
[6]
  AC50: 1180 nM (active)
[7]
  AC50: 833 nM (active)
[8]
  AC50: 1480 nM (active)
[1]
  outcome: inactive
[11]; at 0.5 µM
  inhibition: 17.4% (inactive)
[11]; [21]
  inhibition: -3.43%
[11]; [22]
  inhibition: 21.7%
[11]; [23]
  inhibition: 83.1%
[12]; at 0.5 µM
  inhibition: -45.6% (inactive)
[12]; [24]
  inhibition: -78.4%
[12]; [25]
  inhibition: -12.2%
[13]; at 0.5 µM
  inhibition: 22% (inactive)
[13]; [26]
  inhibition: 21%
[13]; [27]
  inhibition: 48.3%
[14]; at 0.5 µM
  inhibition: 14.7% (inactive)
[14]; [28]
  inhibition: -38.8%
[14]; [29]
  inhibition: -24.2%
[15]; at 0.5 µM
  inhibition: -2.63% (inactive)
[15]; [22]
  inhibition: 3.49%
[15]; [23]
  inhibition: 79.7%
[16]; [30]
  inhibition: 69.1%
[16]; at 0.5 µM
  inhibition: 9.38% (inactive)
[16]; [31]
  inhibition: 84.7%
[17]; at 0.5 µM
  inhibition: -0.71% (inactive)
[17]; [32]
  inhibition: -2.1%
[17]; [33]
  inhibition: -2.33%
[18]; at 0.5 µM
  inhibition: 10.3% (inactive)
[18]; [34]
  inhibition: 36%
[18]; cisplatin combination, at 5 µM
  inhibition: 98.4%
[18]; [35]
  inhibition: -23.4%
[18]; single agent, at 5 µM
  inhibition: 87.4%
[19]; at 0.5 µM
  inhibition: 14.4% (inactive)
[19]; cisplatin combo, at 5 µM
  inhibition: 93.4%
[19]; [36]
  inhibition: -14.3%
[19]; [22]
  inhibition: 47.6%
[19]; single agent, at 5 µM
  inhibition: 78.3%
[20]; at 0.5 µM
  inhibition: 74.5% (inactive)
[20]; [37]
  inhibition: 65.9%
[20]; [38]
  inhibition: 78.3%
[20]; single agent, at 0.05 µM
  inhibition: -34.3%
[20]; single agent, at 5 µM
  inhibition: 88.9%

## CCCCCCCCCCCCCCCCCCCCCCO
[3]
  outcome: inactive
[5]
  outcome: inactive
[6]
  outcome: inactive
[7]
  outcome: inactive
[4]
  outcome: inactive
[8]
  outcome: inactive
[1]
  outcome: inactive
[9]
  luciferase signal: 140 AU (inactive)

## CN1CCN(c2c(F)cc3c(=O)c(C(=O)O)cn(CCF)c3c2F)CC1
[3]
  outcome: inactive
[5]
  outcome: inactive
[2]
  z-score: 0.245 (inactive)
[11]; at 0.5 µM
  inhibition: -3.54% (inactive)
[11]; [21]
  inhibition: 5.98%
[11]; [22]
  inhibition: 2.19%
[11]; [23]
  inhibition: -16.1%
[12]; at 0.5 µM
  inhibition: 11.6% (inactive)
[12]; [24]
  inhibition: -0.381%
[12]; [25]
  inhibition: 26.4%
[13]; at 0.5 µM
  inhibition: 6.76% (inactive)
[13]; [26]
  inhibition: 8.44%
[13]; [27]
  inhibition: 5.72%
[14]; at 0.5 µM
  inhibition: 9.66% (inactive)
[14]; [28]
  inhibition: -0.955%
[14]; [29]
  inhibition: 3.11%
[15]; at 0.5 µM
  inhibition: 7.8% (inactive)
[15]; [22]
  inhibition: 7.66%
[15]; [23]
  inhibition: -16.2%
[16]; [30]
  inhibition: 7.04%
[16]; at 0.5 µM
  inhibition: 5.73% (inactive)
[16]; [31]
  inhibition: -0.678%
[17]; at 0.5 µM
  inhibition: 5.13% (inactive)
[17]; [32]
  inhibition: 2.15%
[17]; [33]
  inhibition: 3.47%
[18]; at 0.5 µM
  inhibition: -2.41% (inactive)
[18]; [34]
  inhibition: -7.17%
[18]; cisplatin combination, at 5 µM
  inhibition: 4.75%
[18]; [35]
  inhibition: 34.4%
[18]; single agent, at 5 µM
  inhibition: 1.35%
[19]; at 0.5 µM
  inhibition: 18.3% (inactive)
[19]; cisplatin combo, at 5 µM
  inhibition: 48%
[19]; [36]
  inhibition: -3.02%
[19]; [22]
  inhibition: 34.2%
[19]; single agent, at 5 µM
  inhibition: -5.57%
[20]; at 0.5 µM
  inhibition: -0.47% (inactive)
[20]; [37]
  inhibition: -8.63%
[20]; [38]
  inhibition: 1.43%
[20]; single agent, at 0.05 µM
  inhibition: 8.93%
[20]; single agent, at 5 µM
  inhibition: 2.13%
